Assay results reported in PubChem BioAssay (NCI).
The panel holds about 83,000 compounds, 20% with a hit somewhere; the sample as a whole holds those more often.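 Values shown are percent growth following 48 h exposure of cells in 96-well plates to a single concentration of compound; below 10 was considered active.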 Activity calls are given as the source filed them.

system: MALME-3M melanoma; assay: NCI-60 one-dose screen, 48 h (100 = growth as untreated, 0 = no growth, -100 = all killed); settings: 10 µM

| Compound | growth |
| --- | --- |
| O=C(Nc1ccc(I)cc1F)c1cc(-c2ccc(F)cc2F)ccc1O | -21.4% (active) |
| COc1cccc(/C=C2\N=C(C)N(CCc3ccc(S(N)(=O)=O)cc3)C2=O)c1 | 98.2% (inactive) |
| CC1=C2C(=C[C@@](C)(COCOCCCl)[C@@H]2O)C(=O)[C@](C)(O)C12CC2 | -84.9% (active) |
| Nc1n[nH]c2cccc(C#Cc3cccc(NC(=O)Nc4cc(C(F)(F)F)cc(C(F)(F)F)c4)c3)c12 | -67.6% (active) |
| O=C(N=Nc1c(O)[nH]c2ccc(Br)cc12)c1ccc2nc(-c3ccccc3)[nH]c2c1 | -99.2% (active) |
| COc1cccc(-c2ccc(/C=N/NC(=O)c3[nH]c4ccc(Br)cc4c3-c3ccccc3)o2)c1 | 47.5% (inactive) |
| COc1cc2c(cc1OC)CN(CCCCOc1cc(O)c3c(=O)cc(-c4ccccc4)oc3c1)CC2 | -68.6% (active) |
| COc1ccc(CCN2C(=O)/C(=C/c3csc(C#N)n3)SC2=S)cc1 | 7.27% (active) |
| N#Cc1c(NC(=O)c2ccc(C(O)(C(F)(F)F)C(F)(F)F)cc2)sc2c1CCC(=O)C2 | -92.5% (active) |
| Cn1cc(-c2cc(N)n3nc(-c4c[nH]c5ccc(Br)cc45)cc3n2)c2cc(Br)cnc21 | -92.1% (active) |
| COc1ccccc1[C@H]1C(C(=O)c2ccc(Cl)cc2)C2(N[C@@H]1c1ccccc1)C(=O)Nc1ccccc12 (stereo partly drawn) | -37.4% (active) |
| CC(=O)Nc1ccc(-c2cn(-c3cccc(C(=O)Nc4cc(C(F)(F)F)cc(C(F)(F)F)c4)c3)nn2)cn1 | -48.3% (active) |
| CCCCCCCCCCCCCCCCCCCC(=O)NCCc1c[nH]c2ccc(OC(=O)CCCC(=O)OCCOOCCOOCCOOCCOOCCOOCCOOCCOOCCOOCCOOCCOOCCOOCCOC)cc12 | 102% (inactive) |
